According to PubChem BioAssay (NCI):
This is part of a sample that, as a whole, favours compounds with a hit. Of some 83,000 tested, about 20% had one in any assay.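 In brief: 96-well plates, 48 h treatment, single concentration, percent growth endpoint.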 The source made the active and inactive calls. The calls were made as follows: active = growth percent below 10; inactive = the rest.

Tests used:
Assay in all cases: NCI-60 one-dose screen, 48 h (100 = growth as untreated, 0 = no growth, -100 = all killed)
Settings in all cases: 10 µM
RXF 393 renal = system: RXF 393 renal
M14 melanoma = system: M14 melanoma
U251 CNS = system: U251 CNS
SK-MEL-5 melanoma = system: SK-MEL-5 melanoma
CCRF-CEM leukemia = system: CCRF-CEM leukemia
OVCAR-4 ovarian = system: OVCAR-4 ovarian
T-47D breast = system: T-47D breast
MCF7 breast = system: MCF7 breast
HCT-116 colon = system: HCT-116 colon
HCC-2998 colon = system: HCC-2998 colon
KM12 colon = system: KM12 colon
UACC-62 melanoma = system: UACC-62 melanoma
ACHN renal = system: ACHN renal
SNB-75 CNS = system: SNB-75 CNS
LOX IMVI melanoma = system: LOX IMVI melanoma
HCT-15 colon = system: HCT-15 colon
UO-31 renal = system: UO-31 renal

Measured: growth

C#C[C@]1(O)CC[C@H]2[C@@H]3CC=C4c5sc(Nc6cc(C)cc(C)n6)nc5CC[C@]4(C)[C@H]3CC[C@@]21C
active: RXF 393 renal -40% | M14 melanoma -42.1% | U251 CNS -58.9% | SK-MEL-5 melanoma -99.7% | CCRF-CEM leukemia 5% | T-47D breast -35.6% | MCF7 breast -89.7% | HCT-116 colon -56.1% | HCC-2998 colon 1.37% | KM12 colon -16.7%
inactive: OVCAR-4 ovarian 25.6%

Cn1cc(/C=C(/SS/C(=C/c2cn(C)c3cccc(C(=O)O)c23)C(=O)O)C(=O)O)c2c(C(=O)O)cccc21
inactive: RXF 393 renal 112% | M14 melanoma 115% | SK-MEL-5 melanoma 100% | UACC-62 melanoma 92.3% | ACHN renal 110% | CCRF-CEM leukemia 106% | OVCAR-4 ovarian 99.6% | MCF7 breast 92.6% | HCT-116 colon 118% | HCC-2998 colon 99.8% | KM12 colon 103%

O=C(c1ccc(F)cc1)C(c1c[nH]c2ccccc12)c1c[nH]c2ccccc12
active: LOX IMVI melanoma -76.3% | CCRF-CEM leukemia 3.4% | HCT-116 colon 7.24%
inactive: RXF 393 renal 40.3% | M14 melanoma 74.7% | SNB-75 CNS 79.1% | U251 CNS 74.8% | SK-MEL-5 melanoma 89.8% | UACC-62 melanoma 53.7% | ACHN renal 39.4% | OVCAR-4 ovarian 55.9% | MCF7 breast 15.2% | HCC-2998 colon 82.9% | KM12 colon 70.3%

COc1cccc(C(=O)CSc2nc(-c3ccc(OCc4ccccc4)c(OC)c3)c(C#N)c(=O)[nH]2)c1
inactive: RXF 393 renal 93% | M14 melanoma 99.5% | SK-MEL-5 melanoma 98.5% | ACHN renal 99.9% | CCRF-CEM leukemia 101% | OVCAR-4 ovarian 96.8% | T-47D breast 90.7% | MCF7 breast 91.3% | HCT-116 colon 99.6% | HCC-2998 colon 111% | KM12 colon 104%

O=C(Nc1ccc(OCc2ccc(F)cc2)cc1)Nc1ccc(Cl)c(C(F)(F)F)c1
active: RXF 393 renal -24.3% | M14 melanoma 9.01% | HCT-15 colon 7.42% | SK-MEL-5 melanoma -81.4% | LOX IMVI melanoma -47.4% | UO-31 renal 7.5% | T-47D breast 6.12% | MCF7 breast 3.2% | HCT-116 colon 4.96% | HCC-2998 colon 1.98%
inactive: OVCAR-4 ovarian 19% | KM12 colon 11.1%

COc1ccc2[nH]cc(-c3nc(N)nnc3-c3cn(C)c4ncc(Br)cc34)c2c1
active: RXF 393 renal -14% | SK-MEL-5 melanoma -50.1% | CCRF-CEM leukemia 1.4% | MCF7 breast 4.79% | HCT-116 colon 1.45% | KM12 colon 5.71%
inactive: HCT-15 colon 12.3% | UACC-62 melanoma 14.2% | LOX IMVI melanoma 20% | ACHN renal 10.2% | OVCAR-4 ovarian 37.4% | HCC-2998 colon 11.8%

Cn1cc(-c2nc(N)nnc2-c2c[nH]c3ccccc23)c2cc(Br)cnc21
active: RXF 393 renal 6.16% | SNB-75 CNS 2.04% | SK-MEL-5 melanoma -81.3% | MCF7 breast 4.57% | HCT-116 colon 7.04% | HCC-2998 colon -35%
inactive: HCT-15 colon 10.2% | UACC-62 melanoma 21.1% | UO-31 renal 11.8% | CCRF-CEM leukemia 20.5% | OVCAR-4 ovarian 32.1% | KM12 colon 13.1%

COc1ccccc1-n1cc(C#N)c(N)c1C(=O)c1ccc(Cl)cc1Cl
inactive: M14 melanoma 20.4% | HCT-15 colon 24.4% | U251 CNS 16.6% | SK-MEL-5 melanoma 17.3% | OVCAR-4 ovarian 61% | MCF7 breast 16.4% | HCT-116 colon 36.6% | HCC-2998 colon 58.5% | KM12 colon 22.9%
active: RXF 393 renal -8.31% | CCRF-CEM leukemia 7.78%

O=C(CC(=O)Nc1ccc(Oc2ncnc3scc(Nc4n[nH]c(=S)s4)c23)cc1)Nc1ccc(Cl)cc1
inactive: RXF 393 renal 94.8% | M14 melanoma 108% | U251 CNS 90.4% | SK-MEL-5 melanoma 89% | UO-31 renal 47% | ACHN renal 77.4% | CCRF-CEM leukemia 58.1% | OVCAR-4 ovarian 90.2% | T-47D breast 55.1% | MCF7 breast 11.7% | HCT-116 colon 92.5% | HCC-2998 colon 99.8%

Cc1ccc2c(c1)C(=O)/C(=C/c1ccc([N+](=O)[O-])cc1)S2
inactive: RXF 393 renal 109% | M14 melanoma 97.3% | SNB-75 CNS 81.3% | SK-MEL-5 melanoma 95.1% | UACC-62 melanoma 73.2% | LOX IMVI melanoma 105% | ACHN renal 102% | CCRF-CEM leukemia 109% | OVCAR-4 ovarian 83.4% | HCT-116 colon 14.3% | HCC-2998 colon 103% | KM12 colon 105%
active: MCF7 breast 3.81%

O=C(CN1CCN(c2ncnc3c2cnn3-c2ccccc2)CC1)Nc1ccc(Br)cc1
active: SK-MEL-5 melanoma 9.44%
inactive: RXF 393 renal 76% | HCT-15 colon 45.2% | SNB-75 CNS 80.9% | LOX IMVI melanoma 81.8% | CCRF-CEM leukemia 61.6% | OVCAR-4 ovarian 56.5% | T-47D breast 41.6% | MCF7 breast 36.8% | HCT-116 colon 52.5% | HCC-2998 colon 78.8% | KM12 colon 57.5%

CC1(C)CC[C@]2(C(=O)O)CC[C@]3(C)C(=CCC4[C@@]5(C)C[C@@H](O)[C@@H]6OC(c7cccc(F)c7)OC[C@@]6(C)C5CC[C@]43C)C2C1 (some centres undefined)
inactive: RXF 393 renal 67.2% | HCT-15 colon 23% | SK-MEL-5 melanoma 45.9% | UACC-62 melanoma 49.7% | CCRF-CEM leukemia 32% | OVCAR-4 ovarian 54.6% | MCF7 breast 21.5% | HCC-2998 colon 37.5% | KM12 colon 21.3%
active: HCT-116 colon 9.3%

CCOc1ccc(/C=N/NC(=O)Cn2nc(Cc3ccc(OC)cc3)c3onc(C)c3c2=O)cc1
active: RXF 393 renal -65.6% | LOX IMVI melanoma 4.69% | HCT-116 colon -23.3% | HCC-2998 colon -11.5%
inactive: M14 melanoma 39% | HCT-15 colon 49.9% | SK-MEL-5 melanoma 89.2% | CCRF-CEM leukemia 17.9% | OVCAR-4 ovarian 10.1% | MCF7 breast 27.9% | KM12 colon 47.9%

O=C1NC2C=CC=CC2/C1=C1/SC(=S)N(C2CC(=O)N(c3ccc(Br)cc3)C2=O)C1=O (centres undefined)
inactive: RXF 393 renal 109% | HCT-15 colon 59.3% | SNB-75 CNS 101% | SK-MEL-5 melanoma 100% | LOX IMVI melanoma 33.8% | UO-31 renal 68.3% | CCRF-CEM leukemia 53.9% | OVCAR-4 ovarian 93.1% | MCF7 breast 45.7% | HCT-116 colon 103% | HCC-2998 colon 99.3% | KM12 colon 81.4%

COc1ccc(OC)c(-n2cc(C#N)c(N)c2C(=O)c2ccc(Cl)cc2Cl)c1
active: SNB-75 CNS -7.62%
inactive: RXF 393 renal 55.5% | M14 melanoma 23.5% | U251 CNS 24.6% | SK-MEL-5 melanoma 54.2% | UACC-62 melanoma 30.5% | LOX IMVI melanoma 48.2% | UO-31 renal 56.7% | ACHN renal 53.3% | CCRF-CEM leukemia 11.4% | OVCAR-4 ovarian 86.2% | T-47D breast 42.6% | MCF7 breast 16.1% | HCT-116 colon 29.4% | HCC-2998 colon 64.8% | KM12 colon 27.4%

O=C(CSc1nc2ccccc2c(=O)n1-c1ccc(Cl)cc1)Nc1ccc(-c2nc3ccc([N+](=O)[O-])cc3[nH]2)cc1
inactive: M14 melanoma 32.4% | HCT-15 colon 56.3% | U251 CNS 20.6% | SK-MEL-5 melanoma 65.3% | MCF7 breast 20.9% | HCT-116 colon 19.1% | HCC-2998 colon 12.1% | KM12 colon 43%
active: RXF 393 renal -5.28% | LOX IMVI melanoma -30% | OVCAR-4 ovarian -12.1%

COc1cc2oc(-c3cccc(C(=O)Nc4ccc(Cl)cc4)c3)cc(=O)c2c(OCCNC(=O)[C@@H](N)CO)c1OC
inactive: RXF 393 renal 41.5% | HCT-15 colon 83% | UACC-62 melanoma 38.8% | OVCAR-4 ovarian 86.7% | T-47D breast 31.3% | HCT-116 colon 23.6% | HCC-2998 colon 20.5% | KM12 colon 35.2%
active: M14 melanoma -81.8% | U251 CNS -82.6% | SK-MEL-5 melanoma -81.9% | CCRF-CEM leukemia -37.9% | MCF7 breast -51.8%

COC(=O)CNC(=O)COc1c(OC)c(OC)cc2oc(-c3cccc(C(=O)Nc4ccc(Cl)cc4)c3)cc(=O)c12
active: M14 melanoma 7.29% | SK-MEL-5 melanoma 4.43% | OVCAR-4 ovarian 6.23%
inactive: RXF 393 renal 45.9% | HCT-15 colon 67.7% | ACHN renal 47.2% | CCRF-CEM leukemia 94.7% | MCF7 breast 22.5% | HCT-116 colon 43.8% | HCC-2998 colon 74.2% | KM12 colon 41.5%

Cn1cc(-c2nnc(N)nc2-c2c[nH]c3ccccc23)c2cc(Br)cnc21
inactive: M14 melanoma 25.1% | SNB-75 CNS 34% | U251 CNS 45.5% | UACC-62 melanoma 24.3% | OVCAR-4 ovarian 46.5% | MCF7 breast 14% | HCT-116 colon 22.8% | KM12 colon 51.1%
active: RXF 393 renal -20.1% | SK-MEL-5 melanoma -72.8% | HCC-2998 colon -27%

O=C(Nc1ccc(OCC(=O)c2ccc(Cl)cc2)cc1)Nc1ccc(Cl)c(C(F)(F)F)c1
inactive: HCT-15 colon 23.6% | SNB-75 CNS 51.5% | U251 CNS 35.6% | SK-MEL-5 melanoma 53.8% | UO-31 renal 13.9% | ACHN renal 16.8% | OVCAR-4 ovarian 38.1% | MCF7 breast 51.4% | HCT-116 colon 50.8% | HCC-2998 colon 33.4% | KM12 colon 14.9%
active: RXF 393 renal -60.8%

C#CCOc1cc(N(CC)CC)ccc1C(C(=O)NC(C)(C)C)N(C(=O)C1CCc2cc(F)ccc2O1)c1ccc(F)cc1F (centres undefined)
inactive: RXF 393 renal 64.6% | HCT-15 colon 34.9% | SNB-75 CNS 64.4% | SK-MEL-5 melanoma 11.2% | UACC-62 melanoma 29.1% | UO-31 renal 27.7% | CCRF-CEM leukemia 39.7% | OVCAR-4 ovarian 43.7% | MCF7 breast 17.5% | HCT-116 colon 24.7% | HCC-2998 colon 78.1% | KM12 colon 25%
active: LOX IMVI melanoma -5.11%

COc1ccc(Cc2nn(CC(=O)N/N=C/c3ccc(Br)cc3)c(=O)c3c(C)noc23)cc1
active: RXF 393 renal -33.7% | SNB-75 CNS -30.1% | U251 CNS -27.7% | OVCAR-4 ovarian -44% | HCT-116 colon 0.469%
inactive: M14 melanoma 57.6% | SK-MEL-5 melanoma 85.7% | CCRF-CEM leukemia 40.5% | MCF7 breast 40.4% | HCC-2998 colon 73.8% | KM12 colon 60.7%

O=C(Nc1ccc(OCc2ccc(Cl)cc2)cc1)Nc1ccc(Cl)c(C(F)(F)F)c1
inactive: M14 melanoma 12.5% | SNB-75 CNS 28% | UACC-62 melanoma 16.8% | ACHN renal 11.2% | OVCAR-4 ovarian 13.8% | KM12 colon 10.2%
active: RXF 393 renal -21% | HCT-15 colon 9.07% | SK-MEL-5 melanoma -81.4% | MCF7 breast 1.78% | HCT-116 colon 3.96% | HCC-2998 colon 3.51%
